# Screens as filed in PubChem.
# KB-3-1 tox: kills parental KB-3-1 adenocarcinoma cells; KB-3-1 viability, CellTiter-Glo ATP luminescence, 72 h; Potency, µM (titrated, usually from 46.1 µM), actives largely listed as cytotoxic; 1.4% of 400,000 active; AID 1347075; further: nearly all actives have a fitted effect of over 60% in size
#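 Here the drug-naive KB-3-1 line serves as comparator for MDR sub-line selectivity; cells received compound titrations, 72 h at 37 °C, then CellTiter-Glo readout.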
# TDP1 cell CPT: DT40-hTDP1 cell growth loss with CPT. AID 686979. chicken DT40 Tdp1-/-;hTDP1 cells + 20 nM CPT, ATP luminescence, 48 h. 12% of 420,000 active. Potency, µM (doses to about 46.2 µM), inactives show top-dose activity change, negative = growth inhibition, most hits filed as inhibitors; further: nearly all actives have a fitted effect of over 55% in size
#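 Cell growth measured by CellTiter-Glo luminescence after a minimum 48 h, 37 C compound exposure with 20 nM CPT in Tdp1-knockout DT40 cells stably expressing hTDP1, seeded 400/well; qHTS titration format.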
# HT1080 IDH1KD tx: HT-1080 IDH1 knockdown cell toxicity (counter line) | HT-1080 IDH1 knockdown viability, ATP luminescence, 48 h | Potency, µM (top dose mostly 46.1 µM), without a hit: at the top dose activity, negative = toxicity, actives largely listed as cytotoxic | 2% of 360,000 active;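 further: 0% = DMSO wells and -100% = cell-free medium wells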
#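 HT-1080-IDH1KD cells (IDH1 knocked down), 750/well in RPMI with 5% FBS, treated with compound 48 h at 37 degrees C. Viability by CellTiter-Glo luminescence, normalised to DMSO and no-cell wells; concentration-response curves classed.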
# HT1080-NT tox: kills 2HG-producing HT-1080-NT fibrosarcoma cells | HT-1080-NT fibrosarcoma viability, CellTiter-Glo ATP luminescence, 48 h | Potency, µM (doses to about 46.1 µM), inactives show at the highest dose activity, negative = less viability, actives largely listed as cytotoxic | 1.6% of 360,000 active;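 further: NT is the 2HG producing partner of a matched IDH1 knockdown line; 0% = DMSO-treated cells and -100% = media-only wells without cells; nearly all actives have a fitted effect of over 55% in size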
#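 Toxicity toward the 2HG-producing NT line was scored as %Activity, normalised to DMSO and no-cell wells, from CellTiter-Glo luminescence after 48 hours' treatment.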
# KB-V1 MDR tox: kills drug-selected multidrug resistant KB-V1 cells; KB-V1 MDR cells viability, CellTiter-Glo, 72 h; Potency, µM (series often up to 46.1 µM), usual class: cytotoxic; 3.4% of 400,000 active; further: nearly all actives have a fitted effect of over 60% in size
#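 Drug-selected KB-V1 cells, grown in DMEM lacking phenol red with 10% FBS, receive compound titrations; after three days at 37 degrees C, surviving cell ATP is quantified by CellTiter-Glo luminescence and responses normalized and curve-fitted.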
# DT40 TDP1 no CPT: qHTS for Inhibitors of human tyrosyl-DNA phosphodiesterase 1 (TDP1): qHTS in cells in absence of CPT | AID 686978, 2013 | DT40 Tdp1-/- hTDP1 cells, no CPT, ATP luminescence, 48 h | Potency, µM (series often up to 46.2 µM), inactives show at the top dose activity change, negative = growth inhibition, most hits filed as inhibitors | 15% of 420,000 active; further: nearly all actives have a fitted effect of over 55% in size
#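 Readout: luminescence from CellTiter-Glo after 30 min in the dark at RT. Cells: DT40 Tdp1-/- with stable hTDP1, 400/well. Exposure: compounds alone, ≥48 hr, 37 °C.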
# * = called active by the depositor; i = inactive; ? = inconclusive; . = not tested or not shown; [ ] = dose if it differs, or a comment. Sampled rows, rich in hits. Any-hit rate of the full collection: about 19%. The call rests on the fitted dose curve; in most records, active means well fitted curve in the direction sought with a large enough effect; inconclusive means small, poorly fitted or top-dose-only effect, or another doubt; inactive means no such curve, though single readings can be large; an effect the other way counts as inactive or inconclusive. Unless noted, on the % scale 0 is the no-effect control and ±100 the full control effect; potency means the concentration at half of the fitted maximal effect.
SMILES,KB-3-1 tox,TDP1 cell CPT,HT1080 IDH1KD tx,HT1080-NT tox,KB-V1 MDR tox,DT40 TDP1 no CPT
CCc1ccccc1N1CC(C(=O)N2Cc3ccccc3CC2C(N)=O)CC1=O (centres undefined),i,-2.4%,14.5%,5.0%,i,6.7%
CCOC(=O)Cn1c(=O)cc(C(F)(F)C(F)(F)F)c2c(C)nn(CC)c21,.,-29.5%,.,.,.,?
O=C(c1cccc([N+](=O)[O-])c1)N1c2ncnn2C2(CCCCC2)[C@@H]2CCCC[C@@H]21,i,?,.,.,i,8.2µM*
c1ccc(Sc2ncnc3c2oc2ccccc23)cc1,i,1.9%,-7.7%,-14.6%,i,-14.0%
COc1cccc(C(=O)Nc2ccc(-n3nncc3-c3ccccc3)cc2)c1,i,?,.,.,i,?
CCOC(=O)C1=C(CN2CCN(c3cc(C)ccc3C)CC2)NC(=O)NC1c1ccccc1 (centres undefined),?,?,.,.,?,18.4µM*
CN(C)C(=O)COC(=O)c1ccccc1OCC(=O)Nc1ccc(Br)cc1,?,?,.,.,i,?
O=C1C(=Cc2ccc(F)cc2)CCc2ccccc21,i,16.4µM*,-15.3%,-22.7%,i,20.6µM*
Cc1ccnc(NC(=O)/C=C/c2cccs2)c1,?,?,?,?,11.6µM*,11.6µM*
CCOC(=O)c1cn2nc(Oc3ccc(C)cc3)ccc2n1,i,-16.9%,6.6%,3.3%,i,?
O=C(NCC(c1ccco1)N1CCN(c2ccccc2)CC1)C1CCCCC1 (centres undefined),i,?,1.5%,-0.9%,?,23.1µM*
CCOc1ccc(NC(=O)CN2CCN(CC(=O)Nc3ccc(Cl)c(C(F)(F)F)c3)CC2)cc1,i,11.6µM*,?,?,i,9.2µM*
CC(C)CC(=O)Nc1cc(-c2ccccc2F)nn1-c1ccccc1,i,25.9µM*,.,.,i,11.6µM*
COc1cccc2c1ncc1c(-c3ccc(C)cc3)nn(-c3cccc([N+](=O)[O-])c3)c12,i,-5.1%,.,.,i,-3.0%
CCOc1cc(NC(=S)NCC2CCCO2)c(OCC)cc1NC(=O)C1CC1 (centres undefined),i,-3.2%,-3.6%,11.1%,?,4.61µM*
COc1ccc(/C=N/NC(=O)NC23CC4CC(CC(C4)C2)C3)c(OC)c1,i,?,?,?,i,23.1µM*
CCOC(=O)[C@@H]1[C@H]2COc3ccc(Br)cc3[C@H]2N2C(=O)N(c3ccc(Cl)cc3)C(=O)[C@]12C,i,?,-0.2%,-7.6%,i,9.2µM*
COc1cccc(C(=O)N(Cc2nc(-c3ccc(C)cc3)no2)C(C)C)c1,i,18.4µM*,-21.9%,-1.3%[9.24 µM],i,?
COc1ccc(-c2noc3c2-c2nc(-c4ccccc4F)sc2CC3)cc1,i,-23.0%,-3.6%,?,i,?
O=C(CSc1nnnn1C1CCCC1)Nc1cccc(NC(=O)c2ccco2)c1,i,-29.0%,7.2%,12.8%,?,?
O=C(NC(c1ccc(-c2ccccc2)cc1)c1cnccn1)C1CCN(CCOc2ccc(F)cc2)CC1 (centres undefined),?,?,16.4µM*,?,i,?
CN1OC[C@@H]2CN[C@H](c3ccc(-c4ccc(C#N)cc4)cc3)C[C@@H]21,i,18.4µM*,-6.9%,-3.3%,i,23.1µM*
COc1cc(OC)c(OC)cc1NC(=O)CC1COc2ccccc2O1 (centres undefined),i,?,6.4%,4.7%,14.6µM*,-4.3%
c1ccc(C[C@H]2CNCCN2CCCCC2CCCCC2)cc1,?,?,-14.6%,-18.0%,i,?
O=c1c2ccccc2ncn1Cc1nc2ccccc2s1,i,-0.8%,1.0%,6.4%,i,-30.0%
SMILES,KB-3-1 tox,TDP1 cell CPT,HT1080 IDH1KD tx,HT1080-NT tox,KB-V1 MDR tox,DT40 TDP1 no CPT
CCOC(=O)c1c(N)sc2c1CCC(CC)C2 (centres undefined),i,1.5%,-26.9%,-9.6%,?,-15.7%
O=C(c1n[nH]c(=O)c2ccccc12)N1CCN(S(=O)(=O)c2ccccc2Cl)CC1,i,?,-2.0%,0.2%,i,?
N#C/C(=C\c1ccc(O)c(O)c1)C(=O)N1CCc2ccccc21,i,?,-30.2%,?,?,20.6µM*
Cc1nc2cc(NC(=O)Nc3ccc(Br)cc3)ccc2o1,?,?,?,-6.7%,?,23.1µM*
CCCn1c(CN2CCN(C(=O)OCC)CC2)nc2c1c(=O)n(C)c(=O)n2C,i,8.2µM*,2.3%,11.8%,i,5.17µM*
CC(C)(C)OC(=O)NCCCC[C@H](NC(=O)c1nc[nH]c1C(=O)NCC(=O)OCc1ccccc1)C(=O)OC(C)(C)C,i,14.6µM*,-18.4%,-6.5%,i,?
C=C(C)CNC(=S)Nc1sc2c(c1C(=O)OCC)CC(C)(C)OC2,i,23.1µM*,-5.0%,-4.1%,i,16.4µM*
C=CCn1c(SCC(=O)Nc2cc(C)on2)nc2sc(C)c(C)c2c1=O,i,?,5.0%,4.9%,i,6.51µM*
COc1ccc(OC(=O)CSc2nnc(-c3ccc(F)cc3)o2)cc1,i,-2.3%,.,.,i,-26.8%
N[C@@H](C(=O)O)[C@@H](CC(=O)O)c1ccc(Cl)cc1,.,6.8%,.,.,.,-24.1%
Cn1c(=O)c2c(nc(N/N=C/c3ccc(OC(=O)c4ccco4)cc3)n2Cc2ccccc2)n(C)c1=O,?,11.6µM*,-4.3%,-7.7%,?,8.2µM*
COC(=O)c1nnn(-c2cccc(C)c2)c1N,i,.,.,.,i,.
CCCc1ccc(NS(=O)(=O)c2c(C)oc(C)c2C(=O)OC)cc1,i,?,-3.1%,-10.5%,i,20.6µM*
COc1cc2cnc(-c3ccccc3)c(-c3ccc(C#N)cc3)c2cc1OC,13µM*,?,9.5%,0.0%,i,16.4µM*
CCOCC(=O)Nc1cccc(-c2nc3cccnc3s2)c1C,i,-6.6%,18.3%,11.2%,i,-29.0%
COC(CNC(=O)c1ccc(N2CCc3ccccc32)c([N+](=O)[O-])c1)OC,?,?,3.0%,6.3%,14.6µM*,?
